KDM5B inhibitor – blocks human KDM5B histone demethylase activity | KDM5B demethylase, FDH-coupled NADH fluorescence (FDH is formaldehyde dehydrogenase) | Q9UGL1 | Potency, µM (series often up to 57.7 µM), hits mostly inhibitors | hit rate 2.6% among 220,000; active = well fitted inhibition curve with a large enough effect; note: 0% is about no effect; nearly all actives have a fitted effect of over 70% in size
Target sequence (Q9UGL1 whole entry, looked up): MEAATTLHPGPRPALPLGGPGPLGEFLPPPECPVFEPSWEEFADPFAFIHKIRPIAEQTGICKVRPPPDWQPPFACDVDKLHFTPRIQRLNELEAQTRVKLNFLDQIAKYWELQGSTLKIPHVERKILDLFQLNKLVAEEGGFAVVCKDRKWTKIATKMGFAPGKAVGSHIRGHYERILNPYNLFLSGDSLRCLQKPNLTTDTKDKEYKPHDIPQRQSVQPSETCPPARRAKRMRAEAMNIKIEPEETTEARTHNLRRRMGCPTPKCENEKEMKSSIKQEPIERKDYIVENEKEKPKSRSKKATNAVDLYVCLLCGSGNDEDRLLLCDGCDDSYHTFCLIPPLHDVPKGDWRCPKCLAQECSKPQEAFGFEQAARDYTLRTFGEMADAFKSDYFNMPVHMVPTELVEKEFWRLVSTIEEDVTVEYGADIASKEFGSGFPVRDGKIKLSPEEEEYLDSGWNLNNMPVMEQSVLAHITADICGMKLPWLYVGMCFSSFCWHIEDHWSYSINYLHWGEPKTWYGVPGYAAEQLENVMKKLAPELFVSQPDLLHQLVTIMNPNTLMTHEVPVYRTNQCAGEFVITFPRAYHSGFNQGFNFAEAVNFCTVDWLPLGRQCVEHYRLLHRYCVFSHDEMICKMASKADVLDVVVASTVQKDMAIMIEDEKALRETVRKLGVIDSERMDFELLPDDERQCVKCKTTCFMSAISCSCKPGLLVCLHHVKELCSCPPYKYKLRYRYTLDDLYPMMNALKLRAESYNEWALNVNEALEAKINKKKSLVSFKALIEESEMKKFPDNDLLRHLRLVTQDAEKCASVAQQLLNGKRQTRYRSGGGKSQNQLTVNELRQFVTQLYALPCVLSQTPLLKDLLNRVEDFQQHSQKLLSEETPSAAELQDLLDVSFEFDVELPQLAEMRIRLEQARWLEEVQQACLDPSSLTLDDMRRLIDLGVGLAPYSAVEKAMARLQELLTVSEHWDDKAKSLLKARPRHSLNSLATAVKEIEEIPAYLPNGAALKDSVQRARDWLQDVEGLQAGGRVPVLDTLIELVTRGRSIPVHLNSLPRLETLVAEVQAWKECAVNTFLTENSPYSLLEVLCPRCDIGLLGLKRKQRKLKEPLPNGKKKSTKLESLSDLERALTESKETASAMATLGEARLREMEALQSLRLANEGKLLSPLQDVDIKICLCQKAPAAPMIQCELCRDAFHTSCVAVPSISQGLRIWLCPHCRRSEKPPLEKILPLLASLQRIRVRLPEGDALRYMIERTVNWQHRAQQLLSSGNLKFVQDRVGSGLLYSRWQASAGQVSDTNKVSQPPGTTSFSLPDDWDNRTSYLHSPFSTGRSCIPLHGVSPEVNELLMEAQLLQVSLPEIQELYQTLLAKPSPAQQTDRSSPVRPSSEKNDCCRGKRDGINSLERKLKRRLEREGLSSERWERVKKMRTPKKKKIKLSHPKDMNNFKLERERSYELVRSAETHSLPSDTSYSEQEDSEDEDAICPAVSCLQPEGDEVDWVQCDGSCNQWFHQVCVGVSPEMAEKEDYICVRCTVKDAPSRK
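Here, H3K4me3 peptide (12.5 µM in substrate mix) is demethylated by KDM5BΔAP, 200 nM final, after 10 min compound exposure. Formaldehyde product is coupled through FDH (0.25 U/mL in mix) to NADH fluorescence; 30-min ΔRFU feeds dose-response curves.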
Numbers without * were called inactive; i = inactive. Many of the other results were omitted from the sample, so hits are more common in it than they were. Potency is the fitted concentration of half-maximal effect.

SMILES | KDM5B inhibitor
N#Cc1cc(-n2ccnc2-c2cc3n(n2)CCCNC3)ccc1N1CCCC1 | 28µM*
CN1CC(CO)C2(CCN(Cc3ccc(Cl)cc3)CC2)C1 (centres undefined) | i
CCCCN1C(=O)C2(SC(NC(C)=O)=NN2C(C)=O)c2ccccc21 (centres undefined) | i
O=C(CCc1ccccc1)N1CCCC(c2noc(COc3ccccc3F)n2)C1 (centres undefined) | i
O=C1CC2(CCN(C(=O)C3CCc4ccccc43)CC2)CN1Cc1ccccc1 (centres undefined) | i
Cc1ccc(Cl)cc1NC(=O)NCc1cccn1Cc1ccc(F)cc1 | i
COC[C@@H]1CN(C(=O)Cc2ccccc2Cl)C[C@H]1C(N)=O | i
CCc1ccc(NC(=O)CSc2nccn2-c2ccc(OC)cc2)cc1 | i
CCOc1ccc(Cn2nnc3c(=O)[nH]c(C4CCN(C(=O)c5ccccc5)CC4)nc32)cc1 | i
CC(C)c1cccc(NC(=O)CCn2ccn3nc4c(c3c2=O)CCCC4)c1 | i
Cc1cccnc1CN(C)C(=O)c1ccc2nc(-c3ccccc3)cn2c1 | 28µM*
Cc1ccccc1Cn1c2ccccc2c2cnn(CC(=O)N3CCC(C)CC3)c(=O)c21 | i
O=C(O)Cn1ccc2cc(OCC3CCN(C(=O)CCC(F)(F)F)CC3)cnc21 | 35µM*
O=C([C@@H]1C[C@H](Oc2ccccc2)CN1C(=O)Cc1c[nH]c2ccccc12)N1CCOCC1 | i
Cc1ccc(CN2CCC3(CC2)COc2ccccc2C(=O)N3)cc1 | i
CCOc1ccc2oc(C(=O)N3CCN(CC(=O)Nc4ccccc4CC)CC3)c(C)c2c1 | i
COCC(=O)N[C@@H]1CCC[C@@H](C(=O)NCc2cc(F)cc(F)c2)CC(=O)N(C)C1 | i
CN1CCOc2c(C(=O)NCCN3CCNC3=O)cc(-c3ccc(O)c(F)c3)cc21 | 35µM*
CC(C)(C)CC(=O)NCC(=O)N1CCN(c2ccccn2)CC1 | 28µM*
COCCOc1cc(-c2noc([C@@H]3CCCN3Cc3ccc(NC(C)=O)cc3)n2)ccn1 | i
CN1CCN(c2cc(=O)c3ccnc(N4CCOCC4)c3o2)CC1 | i
COc1ccc(CN2C[C@@H](F)[C@@H](OCc3nc4ccccc4n3C)C2)cn1 | i
CC(C)C(NC(=O)C(N)C(C)O)C(=O)O (centres undefined) | i
N#Cc1ccccc1CSc1nnc2ccc3ccccc3n12 | i
O=C1N[C@H](CCC(=O)N2CCN(Cc3ccccc3Cl)CC2)C(=O)Nc2ccccc21 | i
SMILES | KDM5B inhibitor
CCC(CC)C(=O)Nc1nonc1-c1ccc(Cl)cc1 | i
O=C(NCCC1=CCCCC1)C1CCN(C(=O)c2ncn3c2COC(c2ccc(F)cc2)C3)CC1 (centres undefined) | i
CC(C(=O)NCc1ccc(C(F)(F)F)cc1)C1CCOCC1 (centres undefined) | i
CCOc1ccc(S(=O)(=O)N2C[C@@H](C(N)=O)[C@H](C3CCN(C)CC3)C2)cc1 | i
COc1ccc(CNC(=O)c2nc(-c3ccccc3OC)cc3c2ccn3C)cc1OC | i
O=C(C1CC1)N1CCC2(CC1)CC(N(Cc1ccc(F)cc1)C1CC1)CCO2 (centres undefined) | i
O=C(NCc1nncn1CCc1ccccc1)C1NCCc2[nH]cnc21 (centres undefined) | i
CN(C)c1ccc(C(=O)N2CCc3c(sc4ncnc(N)c34)C2)cc1 | i
COc1ccc(-c2noc([C@@H]3CCCN3C(=O)c3ccc(F)c(F)c3)n2)cc1OC | i
COc1ccc(CNC(=O)c2cccc(OC)c2)cc1 | i
O=C(c1nc(-c2ccc(F)cc2)c2cnccn12)N1CCN(c2ncccn2)CC1 | 25µM*
COc1ccc(Cn2c3c(c(=O)n2Cc2ccccc2)CCN(C(=O)c2cccc(N(C)C)c2)C3)cc1 | i
FC(F)(F)CN1C2CCC1CN(c1cnccn1)C2 | i
COc1cc(CNc2nc(-c3c(C)noc3C)cc3cc(C)oc23)cc(OC)c1 | 32µM*
Cc1ccc(CC(=O)N2c3ccccc3CC2c2nnc(C3CCOCC3)o2)cc1 (centres undefined) | i
O=C(NCc1ccc2c(c1)OCO2)c1ccc2c(c1)N(Cc1cccc(Cl)c1)C(=O)c1ccccc1S2 | i
CCOC(=O)C1CCN(Cc2nnc3cc(-c4nc(-c5ccccc5)no4)ccn23)CC1 | i
O=C1CC(c2ccccc2)N(C(=O)C2CC2)CCCN(C(=O)c2ccc3ccccc3n2)CCN1 (centres undefined) | i
CCc1ccc(-c2nc(C3CC(=O)N(c4ccc(C)cc4)C3)no2)cc1 (centres undefined) | i
COCCn1ccc2c(OCC(=O)Nc3c(C)cc(C)cc3C)cccc2c1=O | i
COc1ccc(CNC(=O)c2noc(-c3ccc4c(c3)OCO4)n2)cc1 | 28µM*
CC(NC(=O)C1CCN(c2nc3ccccc3o2)CC1)c1ccccc1 (centres undefined) | i
Cn1ccc(NC(=O)C2(C)CCc3cnc(Nc4ccccc4)nc32)n1 (centres undefined) | i
CC(C)c1ccc(N2C(=O)N(Cc3cccc([N+](=O)[O-])c3)c3ccccc3S2(=O)=O)cc1 | i
COc1ccc(-c2cc3c(nc2OC)nc(CC2CC2)n3C)cc1OC | i
SMILES | KDM5B inhibitor
CN(c1ccccc1)c1cc(=O)c2ccnc(-c3cccnc3)c2o1 | i
CN(CC(O)CO)c1ncc(C(C)(C)C(=O)O)c(N2CCOCC2)n1 (centres undefined) | i
O=C(c1ccccn1)N1CCC2(CC(c3cccc(C(F)(F)F)c3)=NO2)C1 (centres undefined) | i
COc1ccc(-c2cc(C(=O)N3CCOCC3)c3c(C4CCNC4)nn(C)c3n2)cc1 (centres undefined) | 79µM*
Cc1cnc2c(C(=O)N[C@H](C3CCNCC3)C3CC(O)C3)cnn2c1 (some centres undefined) | 32µM*
Cn1cc(CC(=O)N2CCCc3ncc(C(=O)Nc4cccc(F)c4)cc32)c2ccccc21 | 32µM*
CC(C)c1noc(-c2cccn3c(CNC(=O)c4ccccn4)nnc23)n1 | 25µM*
COc1nc2c(cc1CNC(=O)c1cccnc1C)C(=O)N(C1CCCC1)C2 | i
COc1cc2cc(CN3CCC[C@@H]3CO)c(-c3cccc(Cl)c3)nc2cc1OC | 25µM*
COc1ncccc1-c1cnc2[nH]cc(CC(=O)Nc3ccccc3)c2c1 | 35µM*
COc1cccc(CN2Cc3nc(-c4cccc(NC(C)=O)c4)ccc3OCC2=O)c1 | i
O=C(c1ccc(-c2ncc3cnc(C4=CCOCC4)cn23)cc1)N1CCc2ccccc2C1 | 28µM*
CC(C)CCNC(=O)c1cnc2c(c1)N(C(=O)Cc1cn(C)c3ccccc13)CCC2 | i
C=CCO[C@@H]1C[C@H]2C(=O)Nc3ccc(-c4ccc(F)cc4F)cc3C(=O)N2C1 | i
Cc1ccc2nc(C3CCN(Cc4ccccc4)CC3)[nH]c(=O)c2c1 | i

Screens: PubChem, National Center for Advancing Translational Sciences (NCATS)
